Measurements published in PubChem BioAssay.
A number with no mark means an inactive call. How the calls were made is not given here.

Molecular target: Pantothenate synthetase (Mycobacterium tuberculosis (strain ATCC 25618 / H37Rv)) (UniProt P9WIL5)
Test: Coupled enzyme confirmation of inhibitors against recombinant Mtb PanC (AID 375);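 further: 0% = full reaction with vehicle and 100% = no enzyme background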
Details: coupled enzyme assay; at 10 µM, active compounds read high

Sequence of Pantothenate synthetase (Mycobacterium tuberculosis (strain ATCC 25618 / H37Rv)) (P9WIL5 whole entry, looked up): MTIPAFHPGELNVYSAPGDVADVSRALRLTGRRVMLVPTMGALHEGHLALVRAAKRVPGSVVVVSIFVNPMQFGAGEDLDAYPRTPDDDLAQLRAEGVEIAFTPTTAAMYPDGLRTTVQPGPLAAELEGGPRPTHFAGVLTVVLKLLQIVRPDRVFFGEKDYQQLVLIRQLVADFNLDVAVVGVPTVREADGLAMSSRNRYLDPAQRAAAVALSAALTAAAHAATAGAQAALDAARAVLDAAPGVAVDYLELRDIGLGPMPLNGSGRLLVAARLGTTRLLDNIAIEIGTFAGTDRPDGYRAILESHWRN

Row | SMILES | inhibition
1 | COc1cccc(C2=NOC(C(=O)N3CCN(c4ccccc4)CC3)C2)c1OC (stereo not drawn) | 1%
2 | O=C(CCn1c(=O)oc2ccccc21)NCCN1CCc2ccccc2C1 | 0%
3 | COc1ccc(OCC(=O)Nc2cccc3ncccc23)cc1 | 2%
4 | CCCN1C=CC(=C2C(=O)c3ccccc3C2=O)C=C1 | 0%
5 | C/C(=N\O)C(=O)NCCCNCCCN(C)C | 2%
6 | COC(=O)Cc1c(C)nc2nc(-c3ccccc3)[nH]n2c1=O | 0%
7 | CC1(C)Cc2nc3oc4c(N(CCO)Cc5ccccc5)ncnc4c3cc2CO1 | 0%
8 | CCOC(=O)c1cc2c(=O)n3ccccc3nc2n(CC(C)C)c1=NC(=O)c1ccco1 | 0%
9 | COc1cccc(NC(=O)CC2SC(=Nc3ccccc3)NC2=O)c1 (stereo not drawn) | 0%
10 | CCCn1cc(C(CC(=O)O)C(=O)O)c2ccccc21 (stereo not drawn) | 8%
11 | CCCc1cc(=O)[nH]c(=S)[nH]1 | 3%
12 | O=C(/C=C1\NC2(CCCC2)Cc2ccccc21)N1CCOCC1 | 0%
13 | O=C1NCC(COCc2ccccc2)O1 (stereo not drawn) | 3%
14 | Cc1sc2c(c1C)CN(C1CC(C)(C)NC(C)(C)C1)CN2C(=O)c1ccco1 | 7%
15 | O=C1CC(c2ccccc2)CC(O)=C1C=NCCCN1CCOCC1 (stereo not drawn) | 5%
16 | COc1ccc(Br)cc1CNC(=O)C1CCCN(S(C)(=O)=O)C1 (stereo not drawn) | 6%
17 | COc1ccc2cc(CN(CCO)C(=O)c3ccccc3F)c(=O)[nH]c2c1 | 5%
18 | NS(=O)(=O)c1cc2c(cc1Cl)NCNS2(=O)=O | 0%
